Screening results as filed in PubChem.
Only some compounds are listed: those with a hit (about 3% of all), similar ones and a draw of the others.
Wnt act – Wnt/beta-catenin pathway activation; AID 743398; hit rate 1.2% among 300,000; Wnt/beta-catenin reporter cell assay, activator, plate reader; activation, % at 9.35 µM; in the data active = activation above about 30%, passing the limit was not always enough; inconclusive = no clear call, values can overlap the other calls;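 also: 0% = neutral control wells and 100% = positive control wells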
Statin myotox sup – suppression of simvastatin myotoxicity. rescue of ATP level, % at 7.49 µM. hit rate 0.78% among 330,000. C2C12 myotubes + simvastatin, ATP luminescence, 48 h; scaled: DMSO 0, geranylgeraniol control 100;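 active = mean ATP rescue above about 67%, or every replicate alone reaching that limit, limit read from the data, passing the limit was not always enough; inconclusive = no clear call, values can overlap the other calls; inactive = mean under the limit and some replicate under it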;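 also: myotubes were challenged with 10 µM simvastatin during compound exposure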
MITF TRPM1 HTS – activators of MITF-driven TRPM1 promoter activity in SK-MEL-5 cells; hit rate 0.75% among 300,000; activation, % at 12.5 µM; AID 588334; SK-MEL-5 TRPM1-promoter luciferase, 24 h; % of positive control, neutral wells = 0;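 active = mean activation of at least 80% with every replicate also reaching 80%; inconclusive = mean reaches 80% but some replicate falls short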;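 also: 0% = neutral control wells and 100% = parthenolide positive control wells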
esBAF inh – SWI/SNF esBAF complex inhibition; hit rate 2% among 350,000; reporter increase, % at 12.5 µM; mouse ES cells, Bmi1-luciferase knock-in reporter, 24 h; 100% = twice the neutral-well signal; in the data active = activation above about 40%; inconclusive = no clear call, values can overlap the other calls;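 also: 0% = median of the plate's neutral control wells and 100% = double that signal; a rise in the Bmi1 reporter signal indicates esBAF inhibition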
* = called active by the depositor; u = inconclusive; x = no result given.

SMILES	Wnt act	Statin myotox sup	MITF TRPM1 HTS	esBAF inh
O=C(Cc1coc(-c2ccc(F)cc2)n1)Nc1ccccc1	0	106*	13	7
CNC[C@H]1OCCCC[C@@H](C)Oc2ccc(NC(=O)Nc3cccc4ccccc34)cc2C(=O)N([C@H](C)CO)C[C@@H]1C	x	14	x	2
CCCNC(=O)[C@@H]1[C@@H](CO)[C@@H]2Cn3c(ccc(-c4ccccc4F)c3=O)[C@H]1N2C(=O)CC	x	2	x	3
N/C(=N\OC(=O)c1cccs1)c1cccc(Br)c1	44*	50	70	22
CC1=C(N2CCOCC2)CCC1=O	0	2	-6	-4
OCC1OC(n2ccc3c(SCc4ccccc4)ncnc32)C(O)C1O (stereo unspecified)	32*	-7	55	88*
Cn1ccnc1SCC(=O)c1cccc(C(F)(F)F)c1	24	1	89*	33
Oc1cccc2cc(Nc3ccccc3)cnc12	-9	-30	x	-39
O=C(CNc1ccccc1)Nc1ccc(F)cc1	x	1	74	52*
CCOC(=O)/C(=C\Nc1ccc(OCc2ccccc2)cc1)NC(=O)c1ccccc1	-2	x	x	x
O=C(Nc1nnc(-c2ccc(Cl)cc2)o1)C1CCCCC1	-1	-1	15	-7
COc1ccc(/C=N/Nc2nc3ccccc3[nH]2)c(OC)c1OC	4	2	10	-17
CCCc1cc(C(=O)Nc2cc(C)ccc2O)no1	-11	15	71	57*
CCCCSc1nnc(-c2ccccc2N)c(=O)[nH]1	30	12	24	97*
N#C[C@@H]1[C@@H](c2ccc(C#Cc3ccccc3F)cc2)[C@@H](CO)N1C(=O)C1CCCCC1	x	23	x	51*
CSc1nc2c(c(=O)[nH]1)CCCC2	x	119*	3	-3
O=C(COc1ncnc2cc(Cl)ccc12)c1ccccc1	-1	1	31	71*
CC(=O)CSc1ncnc2c1cnn2-c1ccccc1	42*	1	59	12
O=C(C[C@@H]1CC[C@@H](NC(=O)CN2CCOCC2)[C@H](CO)O1)NCc1cccc(F)c1	x	5	x	-1
C[C@@H]1CN([C@@H](C)CO)C(=O)c2cc(NS(=O)(=O)c3cccs3)ccc2O[C@@H](C)CCCCO[C@@H]1CN(C)Cc1ccc(C(F)(F)F)cc1	x	116*	x	-3
CN(C(=O)COc1cc(C(F)(F)F)nn1C)c1ccccc1	-2	x	-4	x
O=c1c2ccccc2nc2n1CCC2	-4	x	-7	x
O=c1oc2ccccc2cc1-c1nc2ccccc2o1	35*	5	46	-2
O=C(Nc1ncnc2sc3c(c12)CCCCC3)c1ccco1	x	128*	7	2
COc1ccc(NC(=O)CCCc2ccccc2)cc1OC	11	4	x	65*
SMILES	Wnt act	Statin myotox sup	MITF TRPM1 HTS	esBAF inh
C/C=C/c1ccc2c(c1)O[C@@H](CN(C)C(=O)C1CCC1)[C@@H](C)CN([C@H](C)CO)S2(=O)=O	x	11	x	x
COC(=O)c1ccccc1NN=Nc1ccccc1[N+](=O)[O-]	0	x	x	x
C[C@@H]1CN([C@@H](C)CO)C(=O)Cc2cc(NS(=O)(=O)c3cn(C)cn3)ccc2O[C@@H]1CN(C)CC1CC1	x	-36	x	-13
Nc1ccc(N(CCO)CCO)cc1	-1	x	-2	x
Cc1ccnc(N(C(=O)c2cccs2)C(=O)c2cccs2)c1	u	-13	30	8
C[C@H](CO)N1C[C@H](C)[C@@H](CN(C)C(=O)c2cnccn2)Oc2ncc(C#CCC3CCCC3)cc2C1=O	x	-3	x	-5
CC(=O)C(=Nc1ccccc1Cl)NNc1ccc(Cl)cc1	-2	152*	-7	-4
Cc1ccccc1-c1cnn(-c2cccc([N+](=O)[O-])c2)c1N	2	-3	39	34
Oc1ccc(-c2nc3ccccn3c2NCc2ccco2)cc1	x	81*	17	-6
Cc1csc2ncc(C(=O)Nc3cccc(C(F)(F)F)c3)c(=O)n12	3	107*	28	22
COc1ccc(S(=O)(=O)N(C)C[C@@H]2Oc3c(NC(=O)Nc4ccc(F)cc4)cccc3C(=O)N([C@H](C)CO)C[C@@H]2C)cc1	x	19	x	-4
Cc1cc(F)ccc1-c1cc(C(=O)NC2CCCCC2)[nH]n1	13	-4	x	62*
C=CCNC(=O)C1CC1(c1cccc(C)c1)c1cccc(C)c1 (stereo unspecified)	42*	x	x	x
O=C(N/N=C/c1ccc(OC(=O)c2cccs2)cc1)c1ccccn1	28	x	99*	x
CSc1ccc(-c2nnn(Cc3ccccn3)n2)cc1	-1	-4	63	51*
COc1ccc(/C=N\Nc2ccccn2)c(OC)c1	14	22	x	52*
CCC(=O)N(C)C[C@@H]1Oc2cc(-c3ccccc3F)ccc2S(=O)(=O)N([C@@H](C)CO)C[C@H]1C	x	-43	x	1
C[C@@H]1CCCCO[C@H](CN(C)C(=O)NC2CCCCC2)[C@H](C)CN([C@H](C)CO)C(=O)c2cc(NS(=O)(=O)c3cccs3)ccc2O1	x	-2	x	5
c1ccc(-c2cc(N3CCCCC3)ncn2)cc1	-1	x	86*	44*
COc1ccccc1NC(=S)Nc1ccccn1	x	x	3	x
CC(C)c1ccc(CNc2nc3nc4c(c(=O)n3[nH]2)CCC4)cc1	-1	111*	-5	-1
O=C(Nc1cc(F)ccc1F)N[C@@H]1C=C[C@H](CC(=O)N2CCc3ccccc3C2)O[C@@H]1CO	x	10	x	5
O=C(NCc1ccc(Cl)cc1)c1cnn2ccccc12	9	16	96*	60*
Cc1ccc(C(=O)NCCc2c[nH]c3ccccc23)c(C)c1	24	-6	76	71*
CC(C)c1[nH]nc2c1C(C1C=CCCC1)C(C#N)=C(N)O2 (stereo unspecified)	46*	x	-10	x
SMILES	Wnt act	Statin myotox sup	MITF TRPM1 HTS	esBAF inh
O=C(Nc1ccc2c(c1)OCO2)c1cccc(Cl)c1	-1	-7	104*	64*
Cc1ccc(NC(=O)c2cc(=O)c3ccccc3o2)cc1	u	-4	41	56*
C[C@H](CO)N1C[C@H](C)[C@H](CN(C)C(=O)Cc2ccccn2)Oc2ncc(-c3ccccc3)cc2C1=O	x	1	x	2
Cc1ccc(C(=O)COC(=O)c2cccs2)cc1	52*	x	57	x
O=C(/C=C/c1cc2c(cc1Br)OCO2)NCc1ccc(F)cc1	-2	-1	-1	7
O=c1[nH]cccc1-c1nc2ccccc2[nH]1	14	3	18	23
COc1ccc(-c2cnn(-c3ccccc3)c2N)cc1OC	x	-1	8	0
C[C@@H]1CN([C@@H](C)CO)C(=O)c2c(c3ccccc3n2C)-c2ccccc2CO[C@H]1CN(C)C(=O)Nc1ccc2c(c1)OCO2	x	x	x	86*
Cc1ccc(Sc2ncnc3onc(C)c23)cc1	x	98*	-7	-2
Cc1noc(C)c1S(=O)(=O)N(C)C[C@H]1Oc2ccc(NC(=O)Cc3cn(C)c4ccccc34)cc2CC(=O)N([C@H](C)CO)C[C@@H]1C	x	54	x	5
COc1ccccc1-c1nnc(SCC(=O)NC2CCCCC2)o1	0	7	-34	-8
CC1(Cc2cccc(F)c2)C(=O)Nc2ccc(S(=O)(=O)NC3CCCCC3)cc21 (stereo unspecified)	-3	164*	x	2
